# Measurements from PubChem BioAssay.
# Activity calls are given as the source filed them. Unless noted, no rule for the calls is given here.
# Tests used:
# [1] = compound effects on lung adenocarcinoma cell viability – A549, calcein-AM fluorescence, 48 h, basal, profiling panel (AID 1162); details: higher = more signal; also: test concentration not given here
# [2] = compound effects on differentiated 3T3-L1 adipocyte viability – cell-based, 3T3-L1 adipocytes, calcein-AM fluorescence, 48 h, basal, profiling panel (AID 1163); details: 3T3-L1 adipocytes viability, higher = more signal; also: test concentration not given here
# [3] = compound effects on hepatocellular carcinoma cell viability – HepG2, calcein-AM fluorescence, 48 h, basal, profiling panel (AID 1164); details: higher = more signal; also: test concentration not given here
# [4] = compound effects on multiple myeloma cell viability – MM1S, calcein-AM fluorescence, 48 h, basal, profiling panel (AID 1165); details: higher = more signal;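 also: viability of MM1S multiple myeloma cells under basal unstimulated conditions; test concentration not given here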
# [5] = calcein-AM signal in unstimulated myeloma cells – cell-based, calcein-AM fluorescence, 48 h, PK04 Diversity Set, profiling panel (AID 1166); details: RPMI8226 myeloma viability, higher = more signal;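 also: cells grown under basal conditions without added stimulus; test concentration not given here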
# [6] = JC-1 mitochondrial signal, unstimulated HepG2 cells – cell-based, JC-1 fluorescence, 24 h, 100 nL compound, profiling panel (AID 1167); details: HepG2 mitochondrial potential, higher = more signal; also: test concentration not given here
# [7] = JC-1 mitochondrial signal, unstimulated adipocytes – cell-based, JC-1 fluorescence, 3T3-L1 adipocytes, 24 h, 100 nL compound, profiling panel (AID 1168); details: JC-1 mitochondrial fluorescence, higher = more signal, called active from +8 up or from −8 down; also: test concentration not given here
# [8] = JC-1 mitochondrial signal, unstimulated myeloma cells – cell-based, JC-1 fluorescence, RPMI8226, 24 h, 100 nL compound, profiling panel (AID 1169); details: JC-1 mitochondrial potential fluorescence, higher = more signal; also: test concentration not given here
# [9] = JC-1 mitochondrial signal, unstimulated MM1S myeloma – cell-based, JC-1 fluorescence, 24 h, 100 nL compound, profiling panel (AID 1170); details: MM1S mitochondrial potential, higher = more signal; also: test concentration not given here
# [10] = resazurin metabolic signal in A549 cells – cell-based, resazurin fluorescence, 24 h, PK04 Diversity Set, profiling panel (AID 1171); details: A549 viability, higher = more signal, called active from +8 up or from −8 down; also: test concentration not given here
# [11] = resazurin metabolic signal in HepG2 cells – cell-based, resazurin fluorescence, 24 h, PK04 Diversity Set, profiling panel (AID 1172); details: HepG2 viability, higher = more signal; also: test concentration not given here
# [12] = budding yeast growth changes without added modifier – OD600, strain BY4716, 24 h, basal condition, primary screen (AID 1173); details: S. cerevisiae BY4716 growth, OD600, 24 h; higher = more signal, called active from +8 up or from −8 down
# [13] = viability profiling in MM1S myeloma cells – cell-based, resazurin fluorescence, basal, 24 h, PK04 Diversity Set, profiling panel (AID 1174); details: higher = more signal, called active from +8 up or from −8 down; also: test concentration not given here
# [14] = target: Dihydroorotate dehydrogenase (quinone), mitochondrial (Plasmodium falciparum (isolate 3D7)) (UniProt Q08210); assay: inhibition of P. falciparum DHODH – biochemical, C-terminal His tag, absorbance 600 nm, primary screen (AID 1175); details: PfDHODH enzyme, DCIP absorbance 600 nm; higher = more signal, called active from +8 up or from −8 down;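 also: recombinant parasite enzyme with a five histidine tag at its C terminus; test concentration not given here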
# Dihydroorotate dehydrogenase (quinone), mitochondrial (Plasmodium falciparum (isolate 3D7)), sequence (Q08210 whole entry, looked up): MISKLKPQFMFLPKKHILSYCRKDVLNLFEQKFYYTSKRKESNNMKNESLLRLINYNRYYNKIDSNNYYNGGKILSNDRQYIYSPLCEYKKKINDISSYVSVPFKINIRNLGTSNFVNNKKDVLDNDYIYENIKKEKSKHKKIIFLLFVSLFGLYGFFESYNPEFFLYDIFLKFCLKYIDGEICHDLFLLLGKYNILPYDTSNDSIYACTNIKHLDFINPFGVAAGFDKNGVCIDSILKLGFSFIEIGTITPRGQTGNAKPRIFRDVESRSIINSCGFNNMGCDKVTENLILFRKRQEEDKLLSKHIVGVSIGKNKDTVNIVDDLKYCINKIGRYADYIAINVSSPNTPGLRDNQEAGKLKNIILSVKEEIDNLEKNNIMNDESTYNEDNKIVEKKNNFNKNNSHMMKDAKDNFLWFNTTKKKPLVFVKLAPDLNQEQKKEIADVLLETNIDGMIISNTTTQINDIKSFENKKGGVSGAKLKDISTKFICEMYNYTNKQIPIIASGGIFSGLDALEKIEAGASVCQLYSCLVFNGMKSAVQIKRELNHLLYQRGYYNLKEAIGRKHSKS
# [15] = inhibition of PAO1 biofilm formation – strain PAO1, LB-PBS medium, absorbance 600 nm, primary screen (AID 1176); also: test concentration not given here; details: P. aeruginosa PAO1 growth/biofilm, A600, 12 h; higher = more signal
# [16] = growth modulation of vineyard yeast isolate – strain RM11-1a, OD600, basal, 24 h, primary screen (AID 1177);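 also: cultures grown under basal conditions with no added stressor; test concentration not given here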; details: S. cerevisiae RM11-1a growth, OD600, 24 h; higher = more signal, called active from +8 up or from −8 down
# [17] = growth of efflux-deficient E. coli DRC39 – strain DRC39, OD650, 24 h, E. coli filamentation inducers, primary screen (AID 1178);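 also: growth measured as culture turbidity by optical density at 650 nm; test concentration not given here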; details: E. coli DRC39 acrAB, higher = more signal, called active from +8 up or from −8 down
# [18] = growth of efflux-deficient E. coli DRC39 – strain DRC39, OD650, 48 h, E. coli filamentation inducers, primary screen (AID 1179);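 also: screen aims at cell division blockers that make cells filament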; details: E. coli DRC39 delta-acrAB growth, higher = more signal, called active from +8 up or from −8 down
# [19] = viability profiling in RPMI8226 myeloma cells – cell-based, resazurin fluorescence, basal, 24 h, PK04 Diversity Set, profiling panel (AID 1180); details: higher = more signal;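 also: RPMI8826 multiple myeloma cell line at 5000 cells per well; test concentration not given here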
# [20] = target: E3 ubiquitin-protein ligase XIAP (Homo sapiens) (UniProt P98170); assay: small molecules binding XIAP protein – biophysical, small-molecule microarray, fluorescence 635 nm, primary screen (AID 1181); details: higher = more signal;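 also: score merges 667 nm emission and signal to noise over triplicate slides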
# E3 ubiquitin-protein ligase XIAP (Homo sapiens), sequence (P98170 whole entry, looked up): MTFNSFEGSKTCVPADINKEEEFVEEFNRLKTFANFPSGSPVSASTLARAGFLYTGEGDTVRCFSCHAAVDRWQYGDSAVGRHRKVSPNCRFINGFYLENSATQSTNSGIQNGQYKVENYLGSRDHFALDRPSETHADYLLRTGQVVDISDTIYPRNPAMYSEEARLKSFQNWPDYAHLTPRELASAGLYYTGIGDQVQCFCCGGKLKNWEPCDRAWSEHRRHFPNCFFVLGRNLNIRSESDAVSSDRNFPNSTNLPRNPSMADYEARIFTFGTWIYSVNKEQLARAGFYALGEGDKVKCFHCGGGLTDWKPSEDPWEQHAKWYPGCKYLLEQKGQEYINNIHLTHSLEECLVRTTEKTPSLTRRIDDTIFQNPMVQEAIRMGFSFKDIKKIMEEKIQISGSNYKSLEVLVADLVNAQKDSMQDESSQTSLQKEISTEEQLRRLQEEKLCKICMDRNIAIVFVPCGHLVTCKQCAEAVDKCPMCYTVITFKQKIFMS
SMILES,z-score [1],z-score [2],z-score [3],z-score [4],z-score [5],z-score [6],z-score [7],z-score [8],z-score [9],z-score [10],z-score [11],z-score [12],z-score [13],composite z-score [14],z-score [15],z-score [16],z-score [17],z-score [18],z-score [19],composite z-score [20]
COc1ccc(CCNC(=O)[C@@H]2c3ccccc3C(=O)N(C(C)C)[C@H]2c2ccc(CO)cc2)cc1,2.2,1.29,0.188,-0.397,1.1,0.733,-0.232 (inactive),-0.482,0.978,1.12 (inactive),0.862,-0.313 (inactive),1.35 (inactive),0.261 (inactive),-0.935 (inactive),0.326 (inactive),0.364 (inactive),0.246 (inactive),1.53,-0.178
O=C1N(Cc2ccccc2)c2ccccc2C[C@@]12N=C(c1ccc(OCCCO)cc1)O[C@H]2c1ccccc1,-1.32,0.84,-1.86,-3.33,-4.24,-0.237,-0.0792 (inactive),-1.29,0.811,-1.63 (inactive),-0.449,-1.21 (inactive),-2.11 (inactive),0.318 (inactive),2.26 (inactive),1.18 (inactive),0.0946 (inactive),-0.928 (inactive),-1.69,0.0918
C=CC[C@@]1(C(=O)NCCCOC)N=C(c2ccc(OCCCO)cc2)O[C@@H]1c1ccccc1CN=[N+]=[N-],-0.287,0.532,0.569,-0.459,-0.885,2.5,0.738 (inactive),-0.728,0.0149,0.41 (inactive),0.891,-0.574 (inactive),0.961 (inactive),0.346 (inactive),-0.248 (inactive),-0.343 (inactive),0.914 (inactive),0.831 (inactive),0.803,0.289
CCCCCN1CC=CC23O[C@@H]4/C=C\CCCOC(=O)C4[C@H]2C(=O)N(CCO)[C@@H]3C1=O (stereo not given in full),0.415,1.64,0.0134,1.59,0.218,-0.242,-0.428 (inactive),0.699,-0.307,-0.231 (inactive),-0.192,-1.2 (inactive),1.22 (inactive),-0.195 (inactive),0.938 (inactive),-0.843 (inactive),0.859 (inactive),0.188 (inactive),0.936,-0.0918
CC[C@H]1C2=C3C(CC[C@H]4C(OCc5ccc(F)cc5C(F)(F)F)OC[C@](C)([C@@H]34)N(C(=O)OC(C)(C)C)C2)C(COC(C)=O)C1COC(C)=O (stereo not given in full),-0.128,-0.154,0.228,-0.814,-2.5,3.43,-1.43 (inactive),-0.555,-1.29,0.226 (inactive),-0.409,0.249 (inactive),-1.04 (inactive),-0.804 (inactive),0.523 (inactive),0.348 (inactive),-1.26 (inactive),-0.539 (inactive),-0.866,0.48
COc1cc(CO)cc(I)c1O[C@H]1C=C(C(=O)NCCO)C[C@@H](N(CCN2CCOCC2)C(=O)C2CCCO2)[C@@H]1O (stereo not given in full),1.51,-0.786,0.315,0.605,-0.984,1.68,-0.526 (inactive),0.385,-0.1,-0.0953 (inactive),0.687,-0.371 (inactive),-0.202 (inactive),0.826 (inactive),-0.365 (inactive),0.772 (inactive),2.09 (inactive),1.21 (inactive),0.716,-0.117
CC(C)c1ccc(NN2C(C(O)C(C)c3ccccc3)C=CC3C(=O)N(c4ccccc4)C(=O)C32)cc1 (stereo not given),-0.625,-0.856,-1.03,-1.1,-1.34,-2.13,-1.75 (inactive),-0.628,-0.102,-0.868 (inactive),-1.72,0.0145 (inactive),-1.23 (inactive),-0.259 (inactive),1.22 (inactive),0.208 (inactive),-0.828 (inactive),-0.764 (inactive),-1.2,0.155
